Active and inactive are the calls of the source. How the source made its calls: active means hit-call score of the fitted dose curve at least 0.9, where 1 is the maximum; inactive means score below 0.9.
These compounds were tested on Lipoprotein lipase (LPL), LPL (gene 4023) (assay: LTEA_HepaRG_LPL: Life Technologies and Expression Analysis (LTEA) Assay for Lipoprotein lipase (LPL) using HepaRG (AID 2283515)). Conditions: mRNA level, 48 h; actives raise or lower the signal.
Experimental: LTEA_HepaRG is a cell based, multiplexed-readout assay that uses HepaRG, a human liver cell line, with measurements taken at 48 hours after chemical dosing on a 96-well plate.LTEA_HepaRG_LPL is one of 102 assay component(s) measured in the LTEA HepaRG cell culture assay. It is a marker of Steatosis.Data from the assay component LTEA_HepaRG_LPL was analyzed into 1 endpoint. This assay endpoint, LTEA_HepaRG_LPL, was analyzed with bidirectional fitting relative to DMSO as the negative control and baseline of activity. Using a type of inducible reporter, measures of mRNA induction for gain or loss-of-signal activity can be used to understand regulation of transcription factor activity. To generalize the intended target to other relatable targets, this assay endpoint is annotated to the esterase intended target family, where the subfamily is lipase.
A total of 1060 chemcials from the ToxCast library were tested in eight-point concentration-response experiments. Cell culture and cytotoxicity assays were conducted at Thermo Fisher Scientific's Custom Services facility (Madison, WI). A single lot of human HepaRG cells (Thermo Fisher Scientific, Frederick, MD) was used for the cell culture experiments. 96-well format collagen type I coated plates of human HepaRG cells were prepared using established methods. Briefly, cryopreserved HepaRG cells were thawed, plated at a density of approximately 100,000 cells/well in HepaRG Thaw, Plate, and General Purpose media (HPRG770, Thermo Fisher Scientific), and incubated for 48 hours. 0.5% DMSO was selected as vehicle control to balance the requisite need of DMSO in HepaRG cultures to maintain differentiation (for example, baseline metabolism, proportions of hepatocytes vs. cholangiocytes), while enabling further hepatic receptor pathway activation (for example, PXR and CAR) in response to chemical exposure. 48 hours after plating, the culture medium was replaced with HepaRG Serum-Free Incudtion Media. Cells were exposed to each test chemical in duplicate and maintained in CO2 incubators for another 48 hours. Chemical plates were thawed to room temperature and 200x concentrations of treatment groups were prepared. 8-point conentration-reponse curves were made with the highest exposure at 100 uM, followed by half-log dilutions, all in 0.5% DMSO. Each test plate contained variouse controls, induction positive controls (1mM phenobarbital), cytotoxicity positive controls ([…] aflatoxin B1), vehicle controls (0.5% DMSO), and total lysis controls (0.5% DMSO). Cell morphology images were taken using an Essen IncuCyte FLR automated microscope, with six 96-well plates imaged in about 24 minutes. Images were captured and exported and JPEG files. Spent culture media was transfered to black-well plates for the LDH assay, and remaining media was sorted at -80 C for later use. Cells were treated with RLT buffer and frozen until shipped for gene expression analysis. Total RNA was isolated from the cell suspension in 75 uL of Buffer RLT (Qiagen, Germantown, MD 20874) by Quintiles/Expression Analysis (Durham, NC) using a custom isolation procedure. Total RNA from each plate well was transferred to a preamplification plate. Fluidigm's 96.96 Dynamic ArrayTM (Fluidigm, Amsterdam, the Netherlands) technology was used for gene expression analyses by quantitative reverse transcription polymerase chain reaction (qRT-PCR, performed by Quintiles/Expression Analysis, Durham, NC)89. Standard TaqManTM Assays (Applied Biosystems/ThermoFisher Scientific, Foster City, CA) were used to assess the expression of 93 genes selected based on their selectivity and sensitivity to important hepatic receptors known to be modulated by environmental chemicals; importance in human hepatocyte functionality; and hepatotoxicity. […]

Compound | outcome | AC50
CC(C)C(=O)OCC(C)(C)C(OC(=O)C(C)C)C(C)C (stereo not given) | inactive | 
CCOCCOC(C)=O | inactive | 
NS(=O)(=O)C(F)(F)C(F)(F)C(F)(F)C(F)(F)C(F)(F)C(F)(F)C(F)(F)C(F)(F)F |  | 70.8 µM (active)
Nn1cnnc1 | inactive | 
O=C(N[C@H]1CN2CCC1CC2)c1cc2ccoc2cn1 | inactive | 
C=CC(N)=O | inactive | 
Cc1cccc(C)c1N | inactive | 
CCOP(=S)(OCC)SCSC(C)(C)C | inactive | 
Cc1cccc([N+](=O)[O-])c1 | inactive | 
ClC1=C(Cl)[C@]2(Cl)[C@@H]3[C@@H]4C[C@@H]([C@H]5O[C@@H]45)[C@@H]3[C@@]1(Cl)C2(Cl)Cl | inactive | 
COS(=O)(=O)OC | inactive | 
O=NN(c1ccccc1)c1ccccc1 | inactive | 
Clc1ccc(C(c2ccccc2Cl)C(Cl)(Cl)Cl)cc1 (stereo not given) |  | 89.7 µM (active)
Cc1ccccc1CO[C@@H]1C[C@@]2(C(C)C)CC[C@]1(C)O2 | inactive | 
Cc1ccc(O)c(C)c1 | inactive | 
CN(C)CCO | inactive | 
C1CC2OC2CC1C1CO1 (stereo not given) | inactive | 
Oc1ccc(C(c2ccc(O)cc2)(C(F)(F)F)C(F)(F)F)cc1 |  | 79.3 µM (active)
c1cc2ccc3cccc4ccc(c1)c2c34 | inactive | 
O=S(=O)(O)C(F)(F)C(F)(F)C(F)(F)C(F)(F)C(F)(F)C(F)(F)F | inactive | 

Compound | outcome | AC50
CCC(=O)O[C@H]1CC[C@H]2[C@@H]3CCC4=CC(=O)CC[C@]4(C)[C@H]3CC[C@]12C | inactive | 
O=C(O)C(F)(F)C(F)(F)C(F)(F)C(F)(F)C(F)(F)C(F)(F)C(F)(F)C(F)(F)C(F)(F)F |  | 89.2 µM (active)
CC(C)(O)C(=O)Nc1ccc([N+](=O)[O-])c(C(F)(F)F)c1 | inactive | 
CC(c1ccc(O)cc1)(c1ccc(O)cc1)c1ccc(O)cc1 |  | 68.6 µM (active)
Clc1ccc(C(Cl)(Cl)Cl)cc1 | inactive | 
CCCCCCCCCc1ccc(O)cc1 | inactive | 
c1ccc(-c2ccccc2)cc1 | inactive | 
C[C@]12CCC(=O)C=C1CC[C@@H]1[C@@H]2CC[C@@]2(C)[C@H]1CC[C@]2(C)O | inactive | 
COc1ccc(O)c(C(C)(C)C)c1 | inactive | 
Cc1cc(-c2ccc(N)c(C)c2)ccc1N |  | 50 µM (active)
Clc1ccc(Cl)cc1 | inactive | 
O=C(NC(=O)c1cc(F)c(F)cc1Cl)Nc1cc(F)ccc1N1CCC(C(=O)O)CC1 | inactive | 
Cc1ccccc1[N+](=O)[O-] | inactive | 
CCCCCCCCOC(=O)c1ccccc1C(=O)OCCCCCCCC | inactive | 
C=CC(=O)NCNC(=O)C=C | inactive | 
CCCCCCOC(=O)c1ccccc1C(=O)OCCCCCC | inactive | 
O=C(NC(=O)c1c(F)cccc1F)Nc1cc(Cl)c(OC(F)(F)C(F)F)c(Cl)c1 | inactive | 
CC(C)(c1ccccc1)c1ccc(O)cc1 | inactive | 
CCCN(CCC)N=O | inactive | 
CCC(C)(CC)c1cc(NC(=O)c2c(OC)cccc2OC)on1 | inactive | 

— PubChem BioAssay (EPA / NIEHS)
